Bioassay records from PubChem.
DTT redox prof: compounds producing H2O2 with reducing agent – biochemical, NIH compound library profiling, artefact control for MLSCN library redox annotation, primary screen; DTT-dependent redox cycling H2O2, phenol red/HRP absorbance; 100% = 100 µM peroxide control, 0% = buffer; activation, % at 10 µM; 0.03% of 200,000 active;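 active = activation of at least 50% relative to the plate's high and low controls in the primary single-dose screen; inactive = activation below 50%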;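 also: compound incubated with DTT at 0.8 mM final as the reducing agent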
Arbovirus anti: antivirals against arbovirus infection | AID 1251 | inhibition, % at 10 µM | arbovirus infection cell-based antiviral screen | 0.37% of 200,000 active; in the data active = inhibition above about 30%
Autophagy HCS: modulators of autophagy; MEF GFP-LC3 puncta imaging; test concentration mostly 10 µM; calls only at 10 µM (by protocol); 0.98% of 190,000 active;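 active = percentage of spot-positive cells more than 3 SD above its plate mean, without a fluorescence outlier flag or 80% toxicity; inconclusive = no clear call, values can overlap the other calls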;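 also: spot-positive cell cutoff set from DMSO-treated cells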
NCF1 inh: blocks human p47phox regulatory protein of NADPH oxidases | inhibition, % at 24.7 µM | P14598 | p47phox/p22phox peptide binding, fluorescence polarization, 2 h | 0.53% of 220,000 active | AID 1274;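 active = inhibition above about 30%, limit read from the data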;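 also: 0% = p47phox with labelled peptide and 100% = labelled peptide alone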
Target sequence (P14598 whole entry, looked up): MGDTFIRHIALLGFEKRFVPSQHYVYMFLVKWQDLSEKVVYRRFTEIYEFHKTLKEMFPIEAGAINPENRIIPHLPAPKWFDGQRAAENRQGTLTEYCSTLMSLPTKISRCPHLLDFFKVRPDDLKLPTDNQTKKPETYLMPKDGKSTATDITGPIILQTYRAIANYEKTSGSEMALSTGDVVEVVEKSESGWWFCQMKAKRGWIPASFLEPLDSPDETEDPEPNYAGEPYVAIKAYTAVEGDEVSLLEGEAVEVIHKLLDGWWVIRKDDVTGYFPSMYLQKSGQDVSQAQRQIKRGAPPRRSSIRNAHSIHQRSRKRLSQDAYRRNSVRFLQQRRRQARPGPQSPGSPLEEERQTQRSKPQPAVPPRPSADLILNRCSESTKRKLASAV
HMGR II inh: E. faecalis class II HMG-CoA reductase inhibition. purified E. faecalis HMGR, NADPH absorbance 340 nm kinetic. inhibition, % at 10 µM. 0.41% of 190,000 active;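 active = inhibition above a set limit, the median over all tested compounds plus 3 SD, cut at about 9.5% in these data; inconclusive = no clear call, values can overlap the other calls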;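 also: enzyme runs in reverse so mevalonate oxidation gives rising NADPH absorbance; 0% = complete reaction with DMSO and 100% = background rate lacking mevalonate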
Insulin prom up: MIN6 insulin promoter up-regulation. z-score at 5 µM. MIN6 insulin promoter-GFP reporter, high-content imaging; active compounds read high. AID 1625. 0.3% of 190,000 active;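 active = z-score above 3 at 5 µM with at least 500 cells counted in the well; inconclusive = wells under 500 cells, flagged as cytotoxic or low count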
The depositor's hits bear a star; i = inactive; ? = inconclusive; nt = no result shown; + = active, no number. Most compounds without a hit are left out; they make up all but 2.2% or so of the library.

SMILES	DTT redox prof	Arbovirus anti	Autophagy HCS	NCF1 inh	HMGR II inh	Insulin prom up
COc1ccc(CNC(=O)c2cccc(-c3ccc(C)c4ccccc34)n2)cc1	-1	-10	i	1	0	-0.59
COc1ccc(CCNC(=O)c2ccc(Cl)cc2Cl)cc1OC	0	7	i	-2	-5	-1.4
CN(Cc1ccccc1NC(=O)c1ccc(S(=O)(=O)N(C)C)cc1)C1CCCCC1	-1	47*	i	0	-2	-0.79
NC(=O)CC(NC(=O)Cc1ccc(Br)cc1)c1ccc(NCc2ccc(F)c(F)c2)c([N+](=O)[O-])c1 (centres undefined)	nt	nt	nt	-11	nt	-0.81
O=C(c1cccs1)N1CCN(Cc2cccc([N+](=O)[O-])c2)CC1	0	-8	i	-6	3	-0.2
Cc1ccc(C2CC(=O)c3cnn(-c4nc(C)cc(C)n4)c3C2)cc1 (centres undefined)	0	36*	i	16	-10	-0.1
CCc1nnc(NS(=O)(=O)c2ccc(NC(=O)c3ccccc3)cc2)s1	nt	nt	nt	-9	nt	-0.44
Cc1ccc(N2NC3(CCN(C(N)=O)CC3)NC2=O)cc1	-1	-20	i	-3	-6	-0.08
COC(=O)c1ccc(COc2ccc(/C=N/O)cc2OC)o1	0	7	i	-4	-2	2.9
O=C(Nc1ccccc1C(=O)O)c1ccc(Br)c(S(=O)(=O)NCc2ccccc2)c1	0	31*	i	-1	-1	0.13
CCN(CC)CCOc1ccc2c(c1)C(=NO)c1cc(OCCN(CC)CC)ccc1-2	1	-41	+	-25	-4	-2.5
CC(=O)NC(CCCN1C(=O)c2ccccc2C1=O)c1nnn(C)n1 (centres undefined)	0	-1	i	-6	5	0.18
CCc1ccc(-c2nc(-c3ccncc3)no2)cc1	2	4	i	-8	-10	0.95
Cc1nnc(SCC(=O)NC(=O)Nc2ccc3c(c2)OCCO3)s1	0	15	+	-4	0	-0.23
COc1ccc(C(=O)Nc2c(-c3cccs3)c(=O)c3ccccc3n2C)cc1	nt	nt	nt	-1	nt	-1.6
CC(CN1C(C)CCCC1C)OC(=O)c1ccc(Cl)cc1Cl (centres undefined)	-2	3	+	-15	0	-0.19
N#C/C(C(=O)c1ccccc1)=C1/SC=C(N)N1c1ccccc1	1	2	i	-74	-3	6*
CCC1CCCCN1C(=O)CCn1ccnc1 (centres undefined)	0	2	i	-7	15*	0.5
Cn1nnnc1SCC1=C(C(=O)O)N2C(=O)C(NC(=O)Cn3nc(C(F)F)cc3C3CC3)C2SC1 (centres undefined)	0	-5	+	-6	-4	0.76
COc1ccc(/C=N/Nc2nccnc2Cl)c(OC)c1	0	-5	i	-9	18*	0.49
CCCn1c(SC(C(=O)Nc2cc(C)ccc2OC)c2ccccc2)nc2ccccc2c1=O (centres undefined)	1	-14	i	-5	-5	-0.45
COc1ccc(NC(=O)c2ccco2)cc1NC(=O)c1cccc(OC(C)C)c1	-2	-5	+	-7	-3	-0.49
Cc1ccsc1C1C(C#N)=C(N)OC2=C1C(=O)CCC2 (centres undefined)	0	-5	+	3	0	nt
CN(C)S(=O)(=O)c1ccc(NC(=O)C2CC(=O)N(Cc3ccccc3)C2)cc1 (centres undefined)	0	-6	i	-6	-1	-0.74
Nc1ccc(NC(=O)c2ccccc2)c2c1C(=O)c1ccccc1C2=O	-1	-8	i	25	2	nt
SMILES	DTT redox prof	Arbovirus anti	Autophagy HCS	NCF1 inh	HMGR II inh	Insulin prom up
CN(C)CCCNS(=O)(=O)c1ccc(N2CCC(c3ccc(Cl)cc3)=N2)cc1	0	-50	?	41*	-10	?
O=C(N/N=C/c1c(O)n(Cc2ccccc2)c(=O)c2ccccc12)c1cccnc1	0	-24	i	-17	-1	0.67
CCC(Sc1nc2cc3c(cc2c(=O)n1Cc1ccco1)OCO3)C(=O)NCCOC (centres undefined)	2	-3	i	-10	8	0.29
C(#CCN1CCCC1)CC(c1ccccc1)c1ccccc1	0	-16	i	-4	0	-0.7
O=C(CSc1nc2ccccc2c(=O)n1-c1ccccc1)N1CCc2ccccc21	-1	-1	i	50*	-8	-0.47
COc1ccc(-n2c(C)nc3sc4c(c3c2=O)CCC4)cc1	0	-5	i	-10	-5	0.28
CC(C)CNC(=O)Cn1c(=O)c2c(ncn2CC(C)C)n(Cc2ccccc2)c1=O	-1	3	+	-3	0	-0.12
CCOC(=O)c1ccc(-n2ccnc2)c(NC(=O)c2ccc(C(C)(C)C)cc2)c1	0	-9	i	-3	-1	0.15
Cc1ccc(C(=O)Cn2cnc3ccccc3c2=O)cc1	-1	-8	i	-17	10*	0.25
COc1ccccc1C(=O)Nc1ccc(Cc2ccncc2)cc1	0	3	i	0	0	nt
CCOC(=O)c1sc(NC(=O)CSc2nc(C)cc(C)n2)c(C#N)c1C	2	-1	i	-19	-5	0.78
CCc1nnc(NC(=O)CCC(=O)NC2CCCc3ccccc32)s1 (centres undefined)	0	3	i	-29	4	0.63
CCC(=O)Nc1ccc(N2CCOCC2)c(S(=O)(=O)Nc2ccc(OC)cc2)c1	0	-1	i	-7	-6	-0.42
CCOC(=O)Cn1c(=O)cc(C)c2cccc(C)c21	0	1	i	-4	-1	0.33
Cc1ccccc1C(=O)N=c1sccn1C	0	1	i	110*	2	nt
Cn1c(=O)oc2cc(S(=O)(=O)Nc3ccc4c(c3)OCO4)ccc21	2	-11	i	-7	nt	0.22
COc1ccc(CCNC(=O)c2ccccc2Cl)cc1OC	0	-2	i	-9	18*	-0.6
NC(=O)/C(=N\OC(=O)c1ccco1)c1nc(-c2ccc(Br)cc2)cs1	1	44*	i	-14	-2	-0.01
O=c1oc(-c2cccs2)nc2scc(-c3cccs3)c12	3	71*	i	1	-1	-0.62
c1cc2c3c(cccc3c1)C(N1CCN(C3=Nc4cccc5cccc3c45)CC1)=N2	4	nt	i	nt	nt	nt
